Laboratory results: PubChem BioAssay (Tox21)
Results filed as inconclusive are left out. A number with no mark means an inactive call. The call rests on the fitted dose curve; in most records, active means well fitted cell-killing curve with a large enough effect in the repeat runs (not every such curve was filed as active); inconclusive means weak or mixed curves, or effect the other way; inactive means no such curve, though single readings can be large or run the other way.

Assay: qHTS assay to identify small molecule antagonists of the estrogen related receptor signaling pathway with the pleiotropic PPARgamma coactivator (PGC) from Tox21 10K library - cell viability counter screen (AID 1224840); further: nearly all actives have a fitted effect of over 40% in size
Conditions: PGC/ERR reporter cells viability, CellTiter-Fluor, 17.5 h; series mostly up to 92.4 µM; viability change, negative = cytotoxic: at the top concentration
Text: National Center for Advancing Translational Sciences [NCATS]
NIH Chemical Genomics Center [NCGC]
U.S. Environmental Protection Agency [EPA]
National Institutes of Environmental Health Sciences [NIEHS]
National Toxicology Program [NTP]
U.S. Food and Drug Administration [FDA]
Estrogen related receptors (ERRs), the first orphan nuclear receptors discovered, play an important role in the control of cellular energy metabolism. ERRs are required for high-energy production in response to the environmental challenges. The pleiotropic PPARgamma coactivator (PGC) is a major partner of ERR and a key regulator in energy homeostasis. Together they have been implicated in the etiology of metabolic disorders such as Type 2 diabetes and metabolic syndrome. ERR-alpha was also identified as an adverse marker for breast cancer progression; ERR-alpha-positive tumors have a poor prognosis. To screen and to identify environmental compounds that perturb the ERR and PGC/ERR signaling pathways could provide valuable information for potential therapeutic or preventive measures in the treatment of metabolic disease. To differentiate true PGC/ERR antagonists or agonist from cytotoxic substances, the assay is multiplexed with cell viability assay.
Tox21 Assay Protocol Summary:
The PGC/ERR cells were dispensed at 2,000 cells/5 ul/well in 1536-well white plates using a Multidrop dispenser. After the assay plates were incubated at a 37 C/5% CO2 incubator for 6 hours, 23 nL of compounds dissolved in DMSO, positive and negative controls or DMSO only was transferred to the assay plate by a pin tool. The plates were incubated at 37 C for 17.5 hours. 1 ul/well of CellTiter-Fluor reagent was added into the assay plates using a Flying Reagent Dispenser. After 30-minute incubation at 37 C/5% CO2, the fluorescence intensity in the plates was measured using a ViewLux plate reader.
On the % scale 0 is the no-effect control and ±100 the full control effect.

Going from `C=CC(C)(O)CC/C=C(\C)CCC=C(C)C` (stereo not given) to `CC(C)=CCCC(C)CCOC=O` (stereo not given), the “viability change, negative = cytotoxic” value rises from 1.03% to 1.55%.

Going from `CCCCCCCCOC(=O)CCCCCCCCC(=O)OCCCCCCCC` to `CC(C)CCCCCCc1ccc(OCCOCCO)cc1`, the “viability change, negative = cytotoxic” value falls from 0.532% to 0.0896%.

First: Cc1ccc(C(C)C)cc1O
Second: CC(=O)Nc1ccc(C)c(Cl)c1
The “viability change, negative = cytotoxic” value of the first is higher: 4.11% for the first, -1.53% for the second.

First: CC1=CC(=O)CC(C)(C)C1=O
Second: C[C@]12C(=O)OC(=O)[C@H]1[C@H]1C=C[C@@H]2C1
The “viability change, negative = cytotoxic” value of the first is lower: 3.62% for the first, 6.55% for the second.

First: Oc1ccccc1F
Second: CC(C)(C)c1cccc(O)c1
The “viability change, negative = cytotoxic” value of the first is higher: 6.37% for the first, -0.683% for the second.

Going from `CC1=C2[C@H](/C=C(\C)C(=O)O)CC[C@@H](C)[C@H]2CC1` to `CCOC(=O)C1CC(=O)C(=C(O)C2CC2)C(=O)C1` (stereo not given), the “viability change, negative = cytotoxic” value rises from -9.82% to -0.0362%.

Compared with `CC(C)(C)c1ccc(OC(=O)c2ccccc2O)cc1`, `Nc1ccc2ccccc2c1S(=O)(=O)O` is lower in “viability change, negative = cytotoxic” value: 1.26% for the first, -1.52% for the second.

First: O=C1C=CC(=O)O1
Second: O=C1CCCCCCCCCCC(=O)OCCO1
The “viability change, negative = cytotoxic” value of the first is lower: 0.53% for the first, 2.27% for the second.

Compared with `FC(F)(F)C(Cl)(Cl)Cl`, `OCCN1CCN(CCO)CC1` is higher in “viability change, negative = cytotoxic” value: -4.38% for the first, 4.26% for the second.

Going from `C1CSCCS1` to `CCCC1CCC(=O)O1` (stereo not given), the “viability change, negative = cytotoxic” value rises from 2.66% to 5.85%.

In the case of `CCNCCO`, the “viability change, negative = cytotoxic” value is reported as -3.54%.

Going from `CCN(CC)CCNC(=O)COc1ccc(Cl)cc1` to `CCCCNc1ccc(C(=O)OCCN(CC)CC)cc1`, the “viability change, negative = cytotoxic” value falls from 7.72% [at 42.5 µM] to -3.37% [at 42.5 µM].

First: CC(=O)N(CC(O)CN(C(C)=O)c1c(I)c(C(=O)NCC(O)CO)c(I)c(C(=O)NCC(O)CO)c1I)c1c(I)c(C(=O)NCC(O)CO)c(I)c(C(=O)NCC(O)CO)c1I (stereo not given)
Second: CCOC(=O)c1cc(=O)c2c(OCC(COc3cccc4oc(C(=O)OCC)cc(=O)c34)OC(=O)[C@@H](N)CCCCN)cccc2o1
The “viability change, negative = cytotoxic” value of the first is higher: 7.83% [at 42.5 µM] for the first, -6.25% [at 42.5 µM] for the second.

Going from `CN(C)CCOc1ccccc1Cc1ccccc1` to `CCN(CCCc1ccccc1)CCCc1ccccc1`, the “viability change, negative = cytotoxic” value rises from -8.97% [at 42.5 µM] to -8.78% [at 42.5 µM].

Compared with `CC(=O)N[C@@H](CC(C)C)C(=O)O`, `CCCN(CCC)C(=O)C(CCC(=O)O)NC(=O)c1ccccc1` (stereo not given) is lower in “viability change, negative = cytotoxic” value: 1.6% [at 42.5 µM] for the first, -1.55% [at 42.5 µM] for the second.

Compared with `CN(CCCN1c2ccccc2CCc2ccccc21)CC(=O)c1ccc(Cl)cc1`, `CN1CCN(C2=Nc3ccccc3Oc3ccc(Cl)cc32)CC1` is higher in “viability change, negative = cytotoxic” value: -17.3% [at 42.5 µM] for the first, -15.5% [at 42.5 µM] for the second.

First: Cc1ncc(CO)c(CN)c1O
Second: CC(=O)Oc1cc(C(C)C)c(OCCN(C)C)cc1C
The “viability change, negative = cytotoxic” value of the first is lower: 8.77% [at 42.5 µM] for the first, 9.61% [at 42.5 µM] for the second.

Going from `COc1ccc2nc(NC(=O)Nc3ccccc3)sc2c1` to `O=C(CCCl)NCc1ccccc1`, the “viability change, negative = cytotoxic” value rises from -17.4% [at 42.5 µM] to 7.35% [at 42.5 µM].

Compared with `NC/C=C/C(=O)O`, `NCCC(O)(P(=O)(O)O)P(=O)(O)O` is lower in “viability change, negative = cytotoxic” value: 8.1% [at 42.5 µM] for the first, 2.44% [at 42.5 µM] for the second.

Going from `CC(C)NCC(O)COc1ccc(CCOCC2CC2)cc1` (stereo not given) to `CCOc1ccc(NS(=O)(=O)c2ccc(N)cc2)nn1`, the “viability change, negative = cytotoxic” value rises from 2.84% [at 42.5 µM] to 14.9% [at 42.5 µM].

Work on `O=C(O)c1ccccc1Nc1cc(Cl)ccc1C(=O)O` yielded a viability change, negative = cytotoxic of -4.89% [at 19 µM].
